From PubChem BioAssay (NCI)
About 83,000 compounds went through this panel and 20% of them were active in at least one assay; those are over-represented in the sample as a whole.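 Compound tested at a single concentration for 48 hours in 96-well plates; a percent growth value below 10 was scored as active.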 Unmarked numbers belong to inactive results. Calls of active or inactive are those of the source.

Experiments:
Test in all cases: NCI-60 one-dose screen, 48 h (100 = growth as untreated, 0 = no growth, -100 = all killed)
Conditions in all cases: 10 µM unless noted
DU-145 prostate = system: DU-145 prostate
K-562 leukemia = system: K-562 leukemia
MALME-3M melanoma = system: MALME-3M melanoma
MDA-MB-231 breast = system: MDA-MB-231 breast
RXF 393 renal = system: RXF 393 renal
SF-268 CNS = system: SF-268 CNS
SF-295 CNS = system: SF-295 CNS
SF-539 CNS = system: SF-539 CNS
UACC-257 melanoma = system: UACC-257 melanoma
M14 melanoma = system: M14 melanoma

Row | Compound | growth (DU-145 prostate) | growth (K-562 leukemia) | growth (MALME-3M melanoma) | growth (MDA-MB-231 breast) | growth (RXF 393 renal) | growth (SF-268 CNS) | growth (SF-295 CNS) | growth (SF-539 CNS) | growth (UACC-257 melanoma) | growth (M14 melanoma)
1 | CNC(=O)c1cc(-n2ccc3cc(NC(=O)Nc4ccc(N5CCOCC5)c(C(F)(F)F)c4)ccc32)ccn1 | 54.9% | 4.09% (active) | 82% | 45.4% | -27.5% (active) | 72.6% | 12.3% | 23.3% | 56.8% | 23.6%
2 | CC1(C)[C@@H](O)CC[C@]2(C)[C@H]3CC[C@@H]4[C@H]5[C@H](C(=O)/C=C\c6ccncc6)CC[C@]5(O)CC[C@@]4(C)[C@]3(C)CC[C@@H]12 | 38% | 9.43% (active) | 94.3% | -8.43% (active) | -13.7% (active) | 50.2% | 93.3% | 37.9% | 72.8% | 67.4%
3 | N/C(=N\C(N)=N\c1nc2ccccc2s1)c1cccc(F)c1 | 104% [5 µM] | 89.2% [5 µM] | 91.5% [5 µM] | 78.7% [5 µM] | 122% [5 µM] | 99.1% [5 µM] | 87.8% [5 µM] | 100% [5 µM] | 104% [5 µM] | 98.4% [5 µM]
4 | CCC(NC(c1cc2cccc3ccc4cccc1c4c32)c1nnnn1C(C)(C)C)C1CCCCC1 (stereo not given) | 69.7% | 35.2% | 83.5% | 55.9% | 69.8% | 74.6% | 63.5% | 63.2% | 38.6% | 80.5%
5 | Cc1c(F)cc(C(N)=O)cc1NCC(=O)Nc1ccc([N+](=O)[O-])cc1 | 86.7% | 101% | 109% | 89.8% | 45.5% | 81.2% | 93.6% | 95.1% | 102% | 99.1%
6 | N/C(=N\C(N)=N\c1nc2ccccc2s1)c1ccc2ccccc2c1 | 69% | 69.3% | 91.3% | 67.9% | 91.8% | 78.9% | 74.6% | 102% | 109% | 97.5%
7 | CC1(C)CC[C@]2(C(=O)N3CCOCC3)CC[C@]3(C)C(=CC[C@@H]4[C@@]5(C)C/C(=C/c6ccco6)C(=O)C(C)(C)[C@@H]5CC[C@]43C)[C@@H]2C1 | 73.2% | 64.2% | 97.4% | 85.5% | -3.24% (active) | 63.1% | 95.3% | 86.5% | 94.5% | 101%
8 | COc1cc2oc(-c3cccc(C(=O)N[C@@H](CC(C)C)C(=O)OC(C)(C)C)c3)cc(=O)c2c(OC)c1OC | 72.8% | 36.7% | 96.3% | 72.1% | 86.2% | 83.8% | 52.3% | 88.6% | 112% | 93.7%
9 | Cc1noc(C)c1CSc1nc2ccccc2n1-c1ccccc1 | 86.4% | 88.6% | 118% | 81.5% | 60.4% | 85.7% | 98.1% | 95.3% | 110% | 104%
10 | Cc1cc(-c2ccc(Cl)cc2)n(Cc2nnc(SCC(=O)Nc3ccc(S(N)(=O)=O)cc3)n2-c2ccc([N+](=O)[O-])cc2)n1 | 101% | 64.3% | 92.9% | 93.3% | 75.9% | 95.6% | 73.4% | 97% | 98.5% | 85.5%
11 | CCCn1cnc2c(c1=N)C(c1ccc(Cl)cc1)c1sc3c(CC)cccc3c1O2 (stereo not given) | 13.7% | 11.3% | 55.6% | 30.8% | -22.5% (active) | 45.4% | -12.8% (active) | -19.7% (active) | 83.9% | 2.63% (active)
